Laboratory results reported in PubChem BioAssay.
Values joined by “and” are separate entries in the source; they are usually repeats but may differ in a detail not shown here. Equal values may be shown once. Inconclusive results are not listed. Active and inactive are the calls of the source.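 The calls were made as follows, unless noted: active = thallium flux through the channel raised or lowered by more than 3 SD from vehicle-only wells, actives on both sides; inactive = the rest.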

Columns and labels:
[1] = GFP-Q80 aggregate reduction, neuronal-like cells, cell-based, NGF-treated PC12, GFPQ80 (AID 1614); settings: PC12 NGF-treated GFP-polyQ80 inclusion reduction;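 also: lower means fewer inclusions and 0 means no inclusions at all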
[2] = viability loss in pontine glioma line – cell-based, SU-DIPG-XIII, MIPE4.0, CellTiter-Glo, qHTS, dose response (AID 1347061; cut-off not given, nearly all actives have AC50 up to about 37 µM;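 also: cells exposed to compound for 48 hours before readout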); settings: CellTiter-Glo ATP luminescence
[3] = viability loss in pontine glioma line – cell-based, JHH-DIPG-1, MIPE4.0, CellTiter-Glo, qHTS, dose response (AID 1347062; cut-off not given, nearly all actives have AC50 up to about 27 µM); settings: JHH-DIPG-1 viability, CellTiter-Glo ATP luminescence
[4] = viability loss in pontine glioma line – cell-based, SU-DIPG-IV, MIPE4.0, CellTiter-Glo, qHTS, dose response (AID 1347063; cut-off not given, nearly all actives have AC50 up to about 30 µM;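 also: compound exposure lasted 48 hours before the viability readout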); settings: CellTiter-Glo ATP luminescence
[5] = growth inhibition of DIPG cells – cell-based, MIPE4.0 library, CellTiter-Glo luminescence, qHTS (AID 1347066; cut-off not given, nearly all actives have AC50 up to about 30 µM;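 also: cells exposed to compound for 48 hours before readout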); settings: SU-DIPG-VI viability, CellTiter-Glo ATP luminescence
[6] = test system: F380Y; test: BK channel mutant inhibitors and activators – cell-based, U2OS BacMam, thallium flux, beta subunits, selectivity assay, profiling panel (AID 1259406); settings: U2OS BacMam BK variants, at 30 µM;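 also: initial slope of Thallos dye fluorescence rise after thallium is added; log ratio against the mean of 0.3% DMSO vehicle wells on the same plate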
[7] = test system: F380Y/beta1; test: as above; settings: U2OS BacMam BK variants, at 30 µM
[8] = test system: F380Y/beta2Delta; test: as above; settings: U2OS BacMam BK variants, at 30 µM
[9] = test system: F380Y/beta4; test: as above; settings: U2OS BacMam BK variants, at 30 µM
[10] = target: Calcium-activated potassium channel subunit alpha-1 (Homo sapiens) + Leucine-rich repeat-containing protein 26 (Homo sapiens) (UniProt Q12791+Q2I0M4); test: as above; settings: U2OS BacMam BK variants, F380Y/Slo1WT/gamma1, at 30 µM
[11] = test system: R275C; test: as above; settings: U2OS BacMam BK variants, at 30 µM
[12] = test system: R275C/beta1; test: as above; settings: U2OS BacMam BK variants, at 30 µM
[13] = test system: R275C/beta2Delta; test: as above; settings: U2OS BacMam BK variants, at 30 µM
[14] = test system: R275C/beta4; test: as above; settings: U2OS BacMam BK variants, at 30 µM
[15] = test system: R275C/Slo1WT/beta2; test: as above; settings: U2OS BacMam BK variants, at 30 µM
[16] = target: ATP-dependent translocase ABCB1 (Homo sapiens) (UniProt P08183); test: P-glycoprotein substrate transport blockade – cell-based (AID 377; in the data active = fluorescence slope change above about 50%); settings: MDR1-expressing cells, fluorescent substrate accumulation slope; stronger effect = higher value; concentration not given here
[17] = growth inhibition, single agents and combos, LFS_MB_1R, cell-based, cisplatin or BGB combos, synergistic combos for chromothripsis tumors (AID 1671452; in the data active = inhibition above about 80%;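 also: cells exposed for 96 hours before readout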); settings: LFS_MB_1R medulloblastoma cells, stronger effect = higher value
[18] = RCMB18 cell growth, single agent and combined, cisplatin and BGB IC40 combos (AID 1671462; in the data active = inhibition above about 80%;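 also: cells exposed to compound for four days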); settings: RCMB18 medulloblastoma cells, stronger effect = higher value
[19] = CRL1545 cell growth, single agent and combined, cisplatin and BGB IC20 combos (AID 1671464; in the data active = inhibition above about 80%;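 also: cells exposed to compound for 96 hours before readout; 0% = vehicle DMSO and 100% = high DMSO killing control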); settings: CRL1545 osteosarcoma cells, stronger effect = higher value
[20] = test system: Aerobactin synthetase IucA (Klebsiella pneumoniae); test: inhibition of K. pneumoniae IucA enzyme – biochemical, Tocris library, absorbance (AID 1345561; call rule not given here;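 also: 100% = enzyme without compound and 0% = no enzyme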); settings: purified IucA enzyme assay, absorbance (OD) read-out; stronger effect = lower value;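 tested at 8 µM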
[21] = measured here: combination with cisplatin, at 0.5 µM

Calcium-activated potassium channel subunit alpha-1 (Homo sapiens) + Leucine-rich repeat-containing protein 26 (Homo sapiens), sequence (Q2I0M4 whole entry, looked up, one chain of several): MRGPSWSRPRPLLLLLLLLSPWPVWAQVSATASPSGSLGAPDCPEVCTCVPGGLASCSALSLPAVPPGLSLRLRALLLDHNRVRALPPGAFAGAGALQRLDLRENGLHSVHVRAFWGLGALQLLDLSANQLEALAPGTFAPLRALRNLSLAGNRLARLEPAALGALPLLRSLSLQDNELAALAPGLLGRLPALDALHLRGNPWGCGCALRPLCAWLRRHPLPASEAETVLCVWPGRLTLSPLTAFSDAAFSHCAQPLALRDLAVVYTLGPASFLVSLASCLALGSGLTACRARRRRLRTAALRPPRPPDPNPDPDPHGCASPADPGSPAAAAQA
ATP-dependent translocase ABCB1 (Homo sapiens), sequence (P08183 whole entry, looked up): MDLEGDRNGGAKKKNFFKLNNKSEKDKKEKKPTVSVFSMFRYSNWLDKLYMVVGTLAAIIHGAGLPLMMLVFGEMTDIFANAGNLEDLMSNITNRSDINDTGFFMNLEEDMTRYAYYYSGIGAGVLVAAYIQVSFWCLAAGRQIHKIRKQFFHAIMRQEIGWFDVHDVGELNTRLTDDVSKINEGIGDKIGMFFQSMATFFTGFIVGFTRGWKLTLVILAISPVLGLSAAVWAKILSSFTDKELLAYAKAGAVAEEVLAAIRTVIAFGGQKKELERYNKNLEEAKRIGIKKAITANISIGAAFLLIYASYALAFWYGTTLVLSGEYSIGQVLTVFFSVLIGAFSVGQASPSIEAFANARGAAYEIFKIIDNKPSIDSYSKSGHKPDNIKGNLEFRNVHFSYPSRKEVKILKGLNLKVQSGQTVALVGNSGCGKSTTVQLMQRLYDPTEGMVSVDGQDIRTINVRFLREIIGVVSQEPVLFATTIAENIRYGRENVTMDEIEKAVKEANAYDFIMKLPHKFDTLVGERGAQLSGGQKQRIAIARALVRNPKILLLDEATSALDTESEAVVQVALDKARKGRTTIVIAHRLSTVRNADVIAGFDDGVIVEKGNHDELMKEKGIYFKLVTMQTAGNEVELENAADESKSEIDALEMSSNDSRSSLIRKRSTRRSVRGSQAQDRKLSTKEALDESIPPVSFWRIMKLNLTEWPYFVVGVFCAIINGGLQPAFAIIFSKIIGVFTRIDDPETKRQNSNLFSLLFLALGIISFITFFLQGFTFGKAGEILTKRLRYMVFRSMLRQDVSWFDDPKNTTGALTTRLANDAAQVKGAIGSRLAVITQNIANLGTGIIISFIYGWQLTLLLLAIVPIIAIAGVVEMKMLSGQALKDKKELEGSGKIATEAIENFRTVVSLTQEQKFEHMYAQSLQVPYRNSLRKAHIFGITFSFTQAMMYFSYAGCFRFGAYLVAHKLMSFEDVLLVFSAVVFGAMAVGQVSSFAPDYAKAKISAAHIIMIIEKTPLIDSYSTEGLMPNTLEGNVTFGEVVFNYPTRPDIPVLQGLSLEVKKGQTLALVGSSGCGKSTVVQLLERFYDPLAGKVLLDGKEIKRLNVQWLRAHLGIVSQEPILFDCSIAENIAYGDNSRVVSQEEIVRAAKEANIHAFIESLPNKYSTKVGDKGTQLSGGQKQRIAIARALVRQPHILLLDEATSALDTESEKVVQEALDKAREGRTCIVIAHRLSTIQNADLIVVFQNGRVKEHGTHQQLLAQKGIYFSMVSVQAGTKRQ

CC(C)(C)NCC(O)c1ccc(O)c(CO)c1 (centres undefined)
2: inclusion score [1]
inactive: outcome [2] | outcome [3] | outcome [4] | outcome [5]

CC12CCC(CC1)C(C)(C)O2
2: inclusion score [1]

CC(C)OC(=O)C(C)(C)Oc1ccc(C(=O)c2ccc(Cl)cc2)cc1
0: inclusion score [1]
inactive: outcome [3] | outcome [4] | log fold change Tl+ flux [6] -0.0417 | log fold change Tl+ flux [7] -0.0557 | log fold change Tl+ flux [8] -0.0352 | log fold change Tl+ flux [9] 0.00294 | log fold change Tl+ flux [10] -0.00437 | log fold change Tl+ flux [11] -0.0206 | log fold change Tl+ flux [12] -0.021 | log fold change Tl+ flux [13] 0.00724 | log fold change Tl+ flux [14] 0.00518 | log fold change Tl+ flux [15] 0.0641

COCCCOc1ccnc(CS(=O)c2nc3ccccc3[nH]2)c1C (centres undefined)
inactive: outcome [2] | outcome [3] | outcome [4] | outcome [5]

CN/C(=C\[N+](=O)[O-])NCCSCc1ccc(CN(C)C)o1
active: fluorescence slope change [16] 105%
2: inclusion score [1]
inactive: log fold change Tl+ flux [6] -0.0669 | log fold change Tl+ flux [7] -0.0094 | log fold change Tl+ flux [8] 0.0319 | log fold change Tl+ flux [9] 0.0499 | log fold change Tl+ flux [10] -0.0244 | log fold change Tl+ flux [11] 0.017 | log fold change Tl+ flux [12] 0.0242 | log fold change Tl+ flux [13] -0.00414 | log fold change Tl+ flux [14] -0.0213 | log fold change Tl+ flux [15] -0.015

CCn1cc(C(=O)O)c(=O)c2ccc(C)nc21
2: inclusion score [1]
0.11% and -3.86%: inhibition ([19]; single agent, at 5 µM)
-21.7% and -0.433%: inhibition ([17]; measured here: combination with BGB IC40, at 0.05 µM)
-12.1% and -5.6%: inhibition ([19]; measured here: with BGB IC20 combination, at 0.5 µM)
-16.3% and -36.4%: inhibition ([19]; measured here: with cisplatin IC20 combination, at 0.5 µM)
-1.32% and 14.5%: inhibition ([17]; measured here: combination with cisplatin, at 5 µM)
-12.4% and -29.6%: inhibition ([18]; single agent, at 5 µM)
inactive: outcome [2] | outcome [3] | outcome [5] | inhibition ([17]; at 0.5 µM) -19% and -13.7% | inhibition ([18]; at 0.5 µM) 1.01% and -9.08% | inhibition ([19]; at 0.5 µM) -14.9% and -26.1% | log fold change Tl+ flux [6] 0.0464 | log fold change Tl+ flux [7] 0.00258 | log fold change Tl+ flux [8] 0.0152 | log fold change Tl+ flux [9] 0.0252 | log fold change Tl+ flux [10] 0.0259 | log fold change Tl+ flux [11] -0.0165 | log fold change Tl+ flux [12] 0.0366 | log fold change Tl+ flux [13] 0.000751 | log fold change Tl+ flux [14] 0.0726 | log fold change Tl+ flux [15] -0.00423
0.823% and 3.11%: inhibition ([18]; cisplatin combo, at 5 µM)
active: fluorescence slope change [16] 59.8%
11.9% and -0.784%: inhibition ([18]; measured here: BGB IC40 combination, at 0.05 µM)
-11.3% and -2.66%: inhibition [18, 21]
-17.6% and 10%: inhibition ([19]; single agent, at 0.05 µM)
-30.2% and 15.7%: inhibition [17, 21]

C[C@@H](C1=C(CCN(C)C)Cc2ccccc21)c1ccccn1
inactive: remaining activity [20] 105%

COc1c2occc2cc2ccc(=O)oc12
inactive: outcome [2] | outcome [3] | outcome [4] | outcome [5] | log fold change Tl+ flux [6] -0.0152 | log fold change Tl+ flux [7] 0.0099 | log fold change Tl+ flux [8] -0.0131 | log fold change Tl+ flux [9] 0.0241 | log fold change Tl+ flux [10] 0.011 | log fold change Tl+ flux [11] 0.0168 | log fold change Tl+ flux [12] -0.00904 | log fold change Tl+ flux [13] 0.0233 | log fold change Tl+ flux [14] 0.0801 | log fold change Tl+ flux [15] 0.00849
active: fluorescence slope change [16] 78.2%
2: inclusion score [1]

CCN(CC)CCOc1ccc(Cc2ccccc2)cc1
inactive: remaining activity [20] 100% | outcome [5]

CN1CCN(C2=Nc3cc(Cl)ccc3Nc3ccccc32)CC1
active: log fold change Tl+ flux [6] 0.296 | log fold change Tl+ flux [7] 0.177 | log fold change Tl+ flux [8] 0.389 | log fold change Tl+ flux [9] 0.214 | log fold change Tl+ flux [12] 0.156 | log fold change Tl+ flux [13] 0.106 | log fold change Tl+ flux [14] 0.137
inactive: remaining activity [20] 121% | outcome [3] | outcome [4] | outcome [5] | log fold change Tl+ flux [10] 0.0716 | log fold change Tl+ flux [11] 0.0716 | log fold change Tl+ flux [15] 0.0195

COc1ccc2cc([C@H](C)C(=O)O)ccc2c1
inactive: remaining activity [20] 75.8% | outcome [2] | outcome [3] | outcome [4] | outcome [5] | log fold change Tl+ flux [6] 0.000985 | log fold change Tl+ flux [7] 0.0107 | log fold change Tl+ flux [8] 0.00769 | log fold change Tl+ flux [9] -0.000569 | log fold change Tl+ flux [10] 0.0442 | log fold change Tl+ flux [11] -0.0405 | log fold change Tl+ flux [12] -0.0361 | log fold change Tl+ flux [13] -0.0194 | log fold change Tl+ flux [14] -0.0294 | log fold change Tl+ flux [15] 0.0377
2: inclusion score [1]

Cc1ccc(-n2nc(C(C)(C)C)cc2NC(=O)Nc2ccc(OCCN3CCOCC3)c3ccccc23)cc1
inactive: outcome [3] | outcome [4] | outcome [5]
active: AC50 [2] 13.2 µM

COc1cc(Cc2cnc(N)nc2N)cc(OC)c1OC
2: inclusion score [1]
inactive: log fold change Tl+ flux [6] 0.00407 | log fold change Tl+ flux [7] 0.057 | log fold change Tl+ flux [8] -0.0235 | log fold change Tl+ flux [9] 0.0143 | log fold change Tl+ flux [10] -0.00393 | log fold change Tl+ flux [11] 0.00151 | log fold change Tl+ flux [12] -0.051 | log fold change Tl+ flux [13] -0.0321 | log fold change Tl+ flux [14] 0.00256 | log fold change Tl+ flux [15] 0.00876

CC(C)NCC(O)COc1cccc2[nH]ccc12 (centres undefined)
2: inclusion score [1]
active: fluorescence slope change [16] 68.5%
inactive: remaining activity [20] 101% | log fold change Tl+ flux [6] -0.0071 | log fold change Tl+ flux [7] 0.0264 | log fold change Tl+ flux [8] 0.0139 | log fold change Tl+ flux [9] 0.000781 | log fold change Tl+ flux [10] 0.0267 | log fold change Tl+ flux [11] 0.00949 | log fold change Tl+ flux [12] 0.00683 | log fold change Tl+ flux [13] -0.0133 | log fold change Tl+ flux [14] -0.00429 | log fold change Tl+ flux [15] 0.017

O=C(O)CCc1nc(-c2ccccc2)c(-c2ccccc2)o1
active: log fold change Tl+ flux [7] 0.171 | log fold change Tl+ flux [12] 0.113
inactive: log fold change Tl+ flux [6] 0.0468 | log fold change Tl+ flux [8] 0.0584 | log fold change Tl+ flux [9] 0.0201 | log fold change Tl+ flux [10] 0.0291 | log fold change Tl+ flux [11] -0.025 | log fold change Tl+ flux [13] 0.0648 | log fold change Tl+ flux [14] 0.0678 | log fold change Tl+ flux [15] 0.0514

Cc1cc(NS(=O)(=O)c2ccc(N)cc2)no1
active: fluorescence slope change [16] 62% | AC50 [2] 2.96 µM
inactive: outcome [3] | outcome [4] | log fold change Tl+ flux [6] -0.0179 | log fold change Tl+ flux [7] -0.0321 | log fold change Tl+ flux [8] 0.0172 | log fold change Tl+ flux [9] -0.00222 | log fold change Tl+ flux [10] -0.00437 | log fold change Tl+ flux [11] 0.00714 | log fold change Tl+ flux [12] 0.00387 | log fold change Tl+ flux [13] -0.00735 | log fold change Tl+ flux [14] -0.0559 | log fold change Tl+ flux [15] -0.0702
2: inclusion score [1]

O=C1CN(/N=C/c2ccc([N+](=O)[O-])o2)C(=O)N1
active: fluorescence slope change [16] 98.9%
2: inclusion score [1]

COc1ccccc1N1CCN(CCCCNC(=O)c2ccc(-c3ccc(C(C)=O)cc3)cc2)CC1
inactive: remaining activity [20] 111%

CN1[C@@H]2CC(OC(=O)[C@H](CO)c3ccccc3)C[C@H]1[C@@H]1O[C@@H]12 (some centres undefined)
inactive: remaining activity [20] 104%

CC1(C)[C@H](C(=O)O)N2C(=O)C[C@H]2S1(=O)=O
inactive: outcome [3] | outcome [4] | outcome [5]

COc1ccc(-c2nc3ccc(C4=NNC(=O)CC4C)cc3[nH]2)cc1 (centres undefined)
inactive: outcome [2] | outcome [3] | outcome [5]

O=C(NCC1CCCCN1)c1cc(OCC(F)(F)F)ccc1OCC(F)(F)F (centres undefined)
inactive: remaining activity [20] 117% | outcome [2] | outcome [5]
